The campaign covered roughly 330,000 compounds. About 4,400 (1.3%) were called active.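 Rule for the calls: active = growth inhibition of the mutant yeast at or above 50%; inactive = the rest.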 The entries come from a sample that favours actives as a whole.
Assay: growth inhibition of tim23-1 ts yeast – luminescence, uHTS, primary screen (AID 463212);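 note: temperature-sensitive mutant grown at 25 °C; plate controls were DMSO-treated mutant yeast for no effect and medium wells lacking yeast for full effect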
Settings: S. cerevisiae tim23-1 growth, BacTiter-Glo luminescence, 24 h; at 20 µM; hits give high values
With Cc1ccc(-c2nc3ccccc3c(=O)n2-c2ccc(Br)cn2)cc1 the inhibition was 52.7% (active). In the case of O=c1c2ccccc2nc(-c2ccco2)n1-c1ccc(Br)cn1, the inhibition is reported as 29% (inactive). With COc1ccc(N2C(=O)/C(=C/c3ccco3)C(=O)NC2=S)cc1 the inhibition was 11.6% (inactive). In the case of COC(=O)C1=C(c2cc3ccccc3s2)C[C@@H]2CC[C@H]1N2C(=O)NCc1cccc2ccccc12, the inhibition is reported as 34.5% (inactive). With COC(=O)C1=C(c2ccc(F)cc2OCc2ccccc2)C[C@@H]2CC[C@H]1N2C(=O)NCc1ccc(C(C)(C)C)cc1 the inhibition was 19.7% (inactive). With O=c1c2ccccc2nc(-c2ccc(Cl)cc2Cl)n1-c1ccncc1 the inhibition was 35.9% (inactive). For COc1cccc(CN2CCCC(C(=O)c3ccccc3SC)C2)c1O (stereo not given), the inhibition was 8.13% (inactive). With COC(=O)C1=C(c2ccc(Cl)c(C(F)(F)F)c2)C[C@@H]2CC[C@H]1N2C(=O)NC(C)C the inhibition was 21.8% (inactive). With COc1cccc(N2C(=O)NC(=O)/C(=C\c3ccc([N+](=O)[O-])s3)C2=O)c1 the inhibition was 50.5% (active). With CC(=O)N1CN2CN(C(C)=O)CC(C(=O)c3ccc(Br)cc3)(C2)C1 the inhibition was 0.81% (inactive). With Cc1cc2ccccn2c1C(C[N+](=O)[O-])c1c(F)cccc1Cl (stereo not given) the inhibition was 69.2% (active). In the case of O=C1NC(=O)N(c2ccccc2)C(=O)/C1=C/c1ccc([N+](=O)[O-])s1, the inhibition is reported as 41.2% (inactive). For CCC(C)n1c(O)c(/C=N/Nc2nc3c(c(=O)n(C)c(=O)n3C)n2C)c(=O)[nH]c1=S (stereo not given), the inhibition was 1.46% (inactive). For O=c1c2ccccc2nc(-c2ccccc2)n1-c1ccccn1, the inhibition was 14.3% (inactive). For COP(=O)(OC)C(NC(=O)c1ccc(C)cc1)C(Cl)(Cl)Cl (stereo not given), the inhibition was -17.8% (inactive).

— PubChem BioAssay AID463212 (Sanford-Burnham Center for Chemical Genomics, 2010)
